Assay results as given in PubChem BioAssay (NCATS).
Unmarked numbers belong to inactive results. Results filed as inconclusive are left out. The source made the active and inactive calls. Calls follow the shape of the dose curve; as a rule, active = well fitted curve in the direction sought with a large enough effect; inconclusive = small, poorly fitted or top-dose-only effect, or another doubt; inactive = no such curve, though single readings can be large; an effect the other way counts as inactive or inconclusive.

Target: M-phase phosphoprotein 8 (Homo sapiens) (UniProt Q99549)
Test: qHTS Validation Assay for Inhibitors for MPP8 Chromodomain Interactions with Methylated Histone Tails (AID 488949); also: nearly all actives have a fitted effect of over 55% in size; also: potency is read from the fitted curve at half-maximal effect;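 as to activity change, negative = inhibition: AlphaScreen signal from MPP8 chromodomain bound to biotinylated H3K9me3 peptide; top concentration of the series differs between compounds; % is scaled to controls: 0 for no effect and ±100 for the full control effect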
Conditions: AlphaScreen MPP8 binding to H3K9me3 peptide; series mostly up to 114 µM; activity change, negative = inhibition: at the top concentration
Method in brief: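 Disruption of the preformed MPP8–trimethyl-H3K9 peptide complex (both 50 nM, 30 min, RT) is measured after 30 min compound exposure, using AlphaScreen proximity beads; aurintricarboxylic acid titration serves as plate control.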

Sequence of M-phase phosphoprotein 8 (Homo sapiens) (Q99549 whole entry, looked up): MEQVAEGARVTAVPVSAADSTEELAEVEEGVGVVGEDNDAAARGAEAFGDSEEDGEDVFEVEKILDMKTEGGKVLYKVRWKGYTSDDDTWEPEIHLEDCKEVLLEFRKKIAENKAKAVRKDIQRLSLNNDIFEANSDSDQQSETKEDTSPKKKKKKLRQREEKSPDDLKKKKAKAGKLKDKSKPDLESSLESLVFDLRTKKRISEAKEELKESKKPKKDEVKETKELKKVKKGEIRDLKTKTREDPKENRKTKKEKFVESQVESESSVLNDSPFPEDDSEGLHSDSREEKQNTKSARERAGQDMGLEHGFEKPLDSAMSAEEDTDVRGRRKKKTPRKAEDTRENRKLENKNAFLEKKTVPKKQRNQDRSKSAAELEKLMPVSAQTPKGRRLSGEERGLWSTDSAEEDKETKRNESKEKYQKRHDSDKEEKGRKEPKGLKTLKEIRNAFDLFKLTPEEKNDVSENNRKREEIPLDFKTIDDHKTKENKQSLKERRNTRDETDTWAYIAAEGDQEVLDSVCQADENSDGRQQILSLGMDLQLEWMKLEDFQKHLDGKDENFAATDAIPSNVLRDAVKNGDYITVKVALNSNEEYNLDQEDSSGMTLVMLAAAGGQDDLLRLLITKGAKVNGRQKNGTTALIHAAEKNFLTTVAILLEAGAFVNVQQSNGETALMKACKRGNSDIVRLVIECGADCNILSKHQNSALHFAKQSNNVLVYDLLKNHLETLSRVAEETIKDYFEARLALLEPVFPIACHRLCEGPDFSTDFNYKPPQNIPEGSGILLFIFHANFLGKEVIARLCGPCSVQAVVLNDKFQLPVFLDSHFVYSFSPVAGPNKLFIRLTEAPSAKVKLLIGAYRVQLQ

| SMILES | activity change, negative = inhibition [%] | Potency |
| --- | --- | --- |
| OC[C@H]1O[C@@H](n2cnc3c(Nc4ccccc4)ncnc32)[C@H](O)[C@H]1O | 13.3 | – |
| N[C@H](Cc1ccc(O)c(O)c1)C(=O)O | – | 17.8 µM (active) |
| Nc1nc(Nc2ccccc2)nc2c1ncn2[C@@H]1O[C@H](CO)[C@H](O)[C@H]1O | -1.4 | – |
| O=C(O)CC[C@H](NC(=O)c1ccccc1C(=O)O)C(=O)O | 8.5 | – |
| NCC1OC(O[C@@H]2[C@H](O)[C@@H](OC3C(O)C(N)CC(N)C3OC3OC(CO)C(O)C(O)C3N)O[C@@H]2CO)C(N)C(O)C1O (some centres not stated) | -2.51 | – |
| COc1cc(=O)n(C)c2c(OCC(O)C(C)(C)O)cccc12 (configuration not stated) | 2.69 | – |
| C[C@]12CCC(=O)C=C1CC[C@@H]1C2[C@@H](O)C[C@@]2(C)[C@H]1CC[C@]2(O)C(=O)CO (some centres not stated) | 0.31 | – |
| CN1C(=O)CCC1c1cccnc1 (configuration not stated) | -8.23 | – |
| CC(=O)O[C@H]1C[C@@H]2CCC3C(CC[C@@]4(C)[C@H]3C[C@H]([N+]3(C)CCCCC3)[C@@H]4OC(C)=O)[C@@]2(C)C[C@@H]1[N+]1(C)CCCCC1 (some centres not stated) | -14.7 | – |
| N=C(N)SCCc1cccc(CCSC(=N)N)c1 | -2.4 | – |
| Nc1nc(SCc2ccc([N+](=O)[O-])cc2)c2ncn([C@@H]3O[C@H](CO)[C@H](O)[C@H]3O)c2n1 | 10.4 | – |

Target: Transient receptor potential cation channel subfamily V member 1 (Homo sapiens) (UniProt Q8NER1)
Test: HTS Assay for Compounds that Act as Enhancers of the Vanilloid Receptor 1 (AID 488979); also: 0% is about no effect
Conditions: TRPV1-expressing cells, enhancer of channel activity, stimulated with capsaicin at EC20; series mostly up to 41.7 µM; activity change, positive = enhancement: at the top concentration
Method in brief: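 TRPV1 cells loaded with Fluo-8 calcium dye; compound added and Ca2+ signal (ex 480/em 520 nm) followed 3 min, then capsaicin at EC20 added and read 2 more min to detect enhancement.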

Sequence of Transient receptor potential cation channel subfamily V member 1 (Homo sapiens) (Q8NER1 whole entry, looked up): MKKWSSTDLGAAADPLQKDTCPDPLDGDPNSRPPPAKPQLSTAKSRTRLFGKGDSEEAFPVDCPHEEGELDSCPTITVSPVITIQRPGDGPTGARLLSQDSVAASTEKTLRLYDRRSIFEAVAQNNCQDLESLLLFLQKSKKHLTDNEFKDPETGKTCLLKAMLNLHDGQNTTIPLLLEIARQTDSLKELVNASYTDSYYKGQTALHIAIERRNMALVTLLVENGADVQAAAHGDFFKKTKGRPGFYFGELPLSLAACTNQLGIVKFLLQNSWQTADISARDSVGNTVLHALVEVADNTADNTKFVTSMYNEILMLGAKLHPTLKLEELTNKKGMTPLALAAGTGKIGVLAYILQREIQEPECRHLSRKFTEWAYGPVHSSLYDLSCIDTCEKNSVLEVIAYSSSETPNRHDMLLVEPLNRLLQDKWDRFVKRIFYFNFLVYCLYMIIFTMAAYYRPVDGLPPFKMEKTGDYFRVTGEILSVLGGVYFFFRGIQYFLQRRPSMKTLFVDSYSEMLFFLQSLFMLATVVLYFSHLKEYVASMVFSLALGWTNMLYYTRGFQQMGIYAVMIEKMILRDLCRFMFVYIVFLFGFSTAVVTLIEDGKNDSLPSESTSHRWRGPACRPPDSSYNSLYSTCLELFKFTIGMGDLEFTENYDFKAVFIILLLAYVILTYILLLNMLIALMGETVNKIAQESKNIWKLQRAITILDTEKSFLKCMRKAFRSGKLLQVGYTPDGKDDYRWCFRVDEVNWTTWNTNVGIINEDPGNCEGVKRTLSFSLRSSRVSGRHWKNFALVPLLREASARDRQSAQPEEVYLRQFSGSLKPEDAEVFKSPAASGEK

| SMILES | activity change, positive = enhancement [%] |
| --- | --- |
| CC(N)=NCCCC(N)C(=O)O (configuration not stated) | 8.4 |
| Cc1cn([C@H]2C[C@@H](N=[N+]=[N-])[C@@H](CO)O2)c(=O)[nH]c1=O | 5.44 |
| N.N.N.N.N.N.N.N.N.N.N.N.N.N.O.O.[Cl-].[Cl-].[Cl-].[Cl-].[Cl-].[Cl-].[Ru].[Ru].[Ru] | -2.88 |
| CN=C(N)NCCCC(N)C(=O)O (configuration not stated) | -6.98 |
| COc1c2c(nc3ccccc13)OC(C(C)(O)CO)C2 (configuration not stated) | -17 |
| CC(C)C1NC(=O)[C@H](CCCCN)NC(=O)[C@@H](Cc2c[nH]c3ccccc23)NC(=O)[C@H](Cc2ccc(O)cc2)NC(=O)[C@H](C)N(C)C(=O)[C@H](Cc2ccccc2)NC1=O (some centres not stated) | 1.76 |
| NCCC(=O)NCCc1cnc[nH]1 | 1.56 |
| O=C(Cc1ccc(Cl)c(Cl)c1)OCCN1CCCC1 | 12.1 |
| Cc1ccccc1N1CCN(S(=O)(=O)C[C@]23CCC(CC2NC(=O)[C@@H](N)CCS(C)(=O)=O)C3(C)C)CC1 (some centres not stated) | 12 |
| NC(=O)C1=CN(C2OC(COP(=O)(O)OP(=O)(O)OC[C@H]3O[C@@H](n4cnc5c(N)ncnc54)[C@H](OP(=O)(O)O)[C@H]3O)C(O)C2O)C=CC1 (some centres not stated) | -3.16 |
| CC(=O)[C@@]1(O)CC[C@H]2C3CCC4=CC(=O)CC[C@]4(C)C3CC[C@@]21C (some centres not stated) | 15.4 |
| OC[C@H]1O[C@@H](n2cnc3c(NCCc4ccccc4)ncnc32)[C@H](O)[C@H]1O | -1.91 |
| CCCCCCCCCCCCCCC/C=C/[C@@H](O)[C@H](NC(=O)CCCCCCCCCCCCC)OC (tested in a mixture with another compound) | -2.35 |
| CNc1ncnc2c1ncn2[C@@H]1O[C@H](CO)[C@H](O)[C@H]1O | 5.05 |
| NCCNC(=O)c1ccc(Cl)cc1 | -9.8 |
| NC(=NCCC[C@H](N)C(=O)O)NO | 4.24 |
| OC[C@H]1O[C@@H](n2cnc3c(Nc4ccccc4)ncnc32)[C@H](O)[C@H]1O | -8.77 |
| N[C@H](Cc1ccc(O)c(O)c1)C(=O)O | 5.28 |
| Nc1nc(Nc2ccccc2)nc2c1ncn2[C@@H]1O[C@H](CO)[C@H](O)[C@H]1O | 3.44 |
| NC(=S)c1ccc[n+]([C@@H]2O[C@@H](COP(=O)([O-])OP(=O)(O)OC[C@H]3O[C@@H](n4cnc5c(N)ncnc54)[C@H](OP(=O)(O)O)[C@H]3O)C(O)C2O)c1 (some centres not stated) | 2.1 |
| O=C(O)CC[C@H](NC(=O)c1ccccc1C(=O)O)C(=O)O | 5.07 |
| NCC1OC(O[C@@H]2[C@H](O)[C@@H](OC3C(O)C(N)CC(N)C3OC3OC(CO)C(O)C(O)C3N)O[C@@H]2CO)C(N)C(O)C1O (some centres not stated) | 9.28 |
| COc1cc(=O)n(C)c2c(OCC(O)C(C)(C)O)cccc12 (configuration not stated) | -2.31 |
| C[C@]12CCC(=O)C=C1CC[C@@H]1C2[C@@H](O)C[C@@]2(C)[C@H]1CC[C@]2(O)C(=O)CO (some centres not stated) | 6.74 |
| CN1C(=O)CCC1c1cccnc1 (configuration not stated) | 2.57 |
| CC(=O)O[C@H]1C[C@@H]2CCC3C(CC[C@@]4(C)[C@H]3C[C@H]([N+]3(C)CCCCC3)[C@@H]4OC(C)=O)[C@@]2(C)C[C@@H]1[N+]1(C)CCCCC1 (some centres not stated) | 2.25 |
| N=C(N)SCCc1cccc(CCSC(=N)N)c1 | 7.36 |
| Nc1nc(SCc2ccc([N+](=O)[O-])cc2)c2ncn([C@@H]3O[C@H](CO)[C@H](O)[C@H]3O)c2n1 | 2.6 |

Target: Thyrotropin receptor (Homo sapiens) (UniProt P16473)
Test: qHTS Assay for Antagonists of the Thyroid Stimulating Hormone Receptor (AID 488980); also: 0% is about no effect
Conditions: TSHR-expressing cells, cAMP antagonist read-out; series mostly up to 57.5 µM; activity, negative = inhibition: at the top concentration
Method in brief: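 Cells expressing human TSHR (HEK293) are dispensed in HBSS/HEPES containing 70 uM RO 20-1724, compound is added, then TSH at EC80 (4 nM final). Antibody in lysis buffer follows, 30 minutes at room temperature before HTRF detection.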

Sequence of Thyrotropin receptor (Homo sapiens) (P16473 whole entry, looked up): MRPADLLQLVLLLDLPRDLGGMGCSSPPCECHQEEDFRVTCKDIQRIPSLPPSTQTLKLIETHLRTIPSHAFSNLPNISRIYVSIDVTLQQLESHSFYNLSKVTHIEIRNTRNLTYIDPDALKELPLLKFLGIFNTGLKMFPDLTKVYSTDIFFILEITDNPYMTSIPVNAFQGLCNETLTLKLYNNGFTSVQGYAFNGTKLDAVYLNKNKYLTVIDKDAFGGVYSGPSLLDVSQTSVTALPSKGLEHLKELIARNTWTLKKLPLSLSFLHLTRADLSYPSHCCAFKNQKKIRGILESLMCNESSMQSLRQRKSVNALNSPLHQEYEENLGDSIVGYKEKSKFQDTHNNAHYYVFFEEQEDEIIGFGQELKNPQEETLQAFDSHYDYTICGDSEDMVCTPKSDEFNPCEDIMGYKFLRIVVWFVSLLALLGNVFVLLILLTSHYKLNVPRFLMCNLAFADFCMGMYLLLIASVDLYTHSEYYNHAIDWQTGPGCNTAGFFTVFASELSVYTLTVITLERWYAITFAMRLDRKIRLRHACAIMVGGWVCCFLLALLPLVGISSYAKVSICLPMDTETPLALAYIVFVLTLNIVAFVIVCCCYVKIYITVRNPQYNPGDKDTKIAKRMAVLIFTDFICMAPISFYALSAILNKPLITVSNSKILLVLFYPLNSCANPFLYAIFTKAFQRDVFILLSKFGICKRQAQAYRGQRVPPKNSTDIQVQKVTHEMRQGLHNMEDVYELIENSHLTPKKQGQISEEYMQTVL

| SMILES | activity, negative = inhibition [%] |
| --- | --- |
| CNC(=O)[C@H]1O[C@@H](n2cnc3c(NCc4cccc(I)c4)ncnc32)[C@H](O)[C@H]1O | -0.799 |
| CC(N)=NCCCC(N)C(=O)O (configuration not stated) | -0.793 |
| CN=C(N)NCCCC(N)C(=O)O (configuration not stated) | -1.07 |
| COc1c2c(nc3ccccc13)OC(C(C)(O)CO)C2 (configuration not stated) | -0.0861 |
| CN1C2CC(OC(=O)C(CO)c3ccccc3)CC1C1OC12 (configuration not stated) | -1.68 |
| CC(C)C1NC(=O)[C@H](CCCCN)NC(=O)[C@@H](Cc2c[nH]c3ccccc23)NC(=O)[C@H](Cc2ccc(O)cc2)NC(=O)[C@H](C)N(C)C(=O)[C@H](Cc2ccccc2)NC1=O (some centres not stated) | -0.344 |
| NCCC(=O)NCCc1cnc[nH]1 | -0.625 |
| O=C(Cc1ccc(Cl)c(Cl)c1)OCCN1CCCC1 | -0.822 |
| Cc1ccccc1N1CCN(S(=O)(=O)C[C@]23CCC(CC2NC(=O)[C@@H](N)CCS(C)(=O)=O)C3(C)C)CC1 (some centres not stated) | -0.683 |
| NC(=O)C1=CN(C2OC(COP(=O)(O)OP(=O)(O)OC[C@H]3O[C@@H](n4cnc5c(N)ncnc54)[C@H](OP(=O)(O)O)[C@H]3O)C(O)C2O)C=CC1 (some centres not stated) | -0.536 |
| CC(=O)[C@@]1(O)CC[C@H]2C3CCC4=CC(=O)CC[C@]4(C)C3CC[C@@]21C (some centres not stated) | -0.505 |
| OC[C@H]1O[C@@H](n2cnc3c(NCCc4ccccc4)ncnc32)[C@H](O)[C@H]1O | -2.54 |
| CCCCCCCCCCCCCCC/C=C/[C@@H](O)[C@H](NC(=O)CCCCCCCCCCCCC)OC (tested in a mixture with another compound) | -2.54 |
| CNc1ncnc2c1ncn2[C@@H]1O[C@H](CO)[C@H](O)[C@H]1O | -1.16 |
| NCCNC(=O)c1ccc(Cl)cc1 | -1.02 |
| NC(=NCCC[C@H](N)C(=O)O)NO | -0.297 |
| OC[C@H]1O[C@@H](n2cnc3c(Nc4ccccc4)ncnc32)[C@H](O)[C@H]1O | -1.95 |
| N[C@H](Cc1ccc(O)c(O)c1)C(=O)O | -0.0548 |
| Nc1nc(Nc2ccccc2)nc2c1ncn2[C@@H]1O[C@H](CO)[C@H](O)[C@H]1O | -0.47 |
| NC(=S)c1ccc[n+]([C@@H]2O[C@@H](COP(=O)([O-])OP(=O)(O)OC[C@H]3O[C@@H](n4cnc5c(N)ncnc54)[C@H](OP(=O)(O)O)[C@H]3O)C(O)C2O)c1 (some centres not stated) | -1.74 |
| O=C(O)CC[C@H](NC(=O)c1ccccc1C(=O)O)C(=O)O | -0.125 |
| NCC1OC(O[C@@H]2[C@H](O)[C@@H](OC3C(O)C(N)CC(N)C3OC3OC(CO)C(O)C(O)C3N)O[C@@H]2CO)C(N)C(O)C1O (some centres not stated) | -0.0235 |
| COc1cc(=O)n(C)c2c(OCC(O)C(C)(C)O)cccc12 (configuration not stated) | -0.776 |
| C[C@]12CCC(=O)C=C1CC[C@@H]1C2[C@@H](O)C[C@@]2(C)[C@H]1CC[C@]2(O)C(=O)CO (some centres not stated) | -0.274 |
| CN1C(=O)CCC1c1cccnc1 (configuration not stated) | -0.444 |
| CC(=O)O[C@H]1C[C@@H]2CCC3C(CC[C@@]4(C)[C@H]3C[C@H]([N+]3(C)CCCCC3)[C@@H]4OC(C)=O)[C@@]2(C)C[C@@H]1[N+]1(C)CCCCC1 (some centres not stated) | -0.906 |
| N=C(N)SCCc1cccc(CCSC(=N)N)c1 | 0.0783 |
| Nc1nc(SCc2ccc([N+](=O)[O-])cc2)c2ncn([C@@H]3O[C@H](CO)[C@H](O)[C@H]3O)c2n1 | -0.305 |
